Bioassay records deposited in PubChem by The Scripps Research Institute Molecular Screening Center.
In the library only some 4.8% were active in any assay of this set; here they are far more common.
hcDAF12 agonist: activates DAF-12 receptor from parasite H. contortus; HEK293 hcDAF-12 lit1-tk-luc reporter, luminescence; 0% DMSO, 100% Δ7-dafachronic acid; activation, % at 6.8 µM; 1.4% of 370,000 active; AID 652067;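 active = activation above the mean of all tested compounds plus 3 SD, cut at about 5.5% in these data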;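 note: 100% = response to 3 µM Δ7-dafachronic acid high control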
SMARCA2 activ: increases SMARCA2 function in MMTV reporter cells | MG213 cells, MMTV-luciferase reporter, dexamethasone, overnight | activation, % at 9.1 µM | 1% of 370,000 active | AID 652017; in the data active = activation above about 7.8%;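 note: 0% = vehicle wells and 100% = reference activator wells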
DAX1 inh-1: inhibits human nuclear receptor DAX1; HEK293 Gal4-DAX1 luciferase reporter, luminescence; P51843; inhibition, % at 6.75 µM; AID 504766; 0.99% of 340,000 active;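 active = inhibition above the mean over all tested compounds plus 3 SD, cut at about 4.2% in these data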;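 note: 0% = DAX1-transfected cells with DMSO and 100% = empty-vector control cells with DMSO; inhibition shows as a rise in luminescence from relieved DAX1 repression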
ssDAF-12 act: S. stercoralis DAF-12 activation, primary screen; HEK293 ssDAF-12/GRIP1 lit1-tk-luc reporter, luminescence; % of 3 µM dafachronic acid response; activation, % at 6.8 µM; 1% of 370,000 active;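 active = activation above the mean over all tested compounds plus 3 SD, cut at about 0.9% in these data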;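 note: 0% = DMSO-only wells and 100% = 3 µM delta7-dafachronic acid wells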
hgDAF-12 ag: agonists of H. glycines DAF-12 nuclear receptor. HEK293 GAL4-hgDAF12 UAS-luciferase reporter, agonist luminescence; normalized to butyrate control. activation, % at 6.8 µM. AID 687014. 1.8% of 370,000 active;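 active = activation above a cutoff set at the mean of all screened compounds plus 3 SD, cut at about 10% in these data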;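 note: 0% = DMSO wells and 100% = sodium butyrate wells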
DAX1 inh-2: DAX1 (NR0B1) inhibition, primary screen; 1.1% of 370,000 active; HEK293T StAR-luciferase reporter, SF-1/DAX-1 repression relief; inhibition, % at 6.8 µM; AID 652010;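 active = inhibition above the mean over all tested compounds plus 3 SD, cut at about 3.6% in these data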;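 note: 0% = DAX-1 cells with DMSO and 100% = cells lacking DAX-1 with DMSO; higher inhibition means more luminescence from relief of DAX-1 repression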
hgDAF12 ag: hgDAF-12 agonism, confirmation assay. shares compounds with hgDAF-12 ag. HEK293 GAL4-hgDAF12 luciferase reporter, agonist mode; percent of butyrate response. activation, % at 6.8 µM. 80% of 3,300 active;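 active = mean activation over triplicate wells above the hit cutoff derived from the earlier primary screen, cut at about 11% in these data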;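 note: 0% = DMSO low control and 100% = 2 mM sodium butyrate high control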
LXR ag 2: counter-screen for DAF-12 agonists: agonists of human LXR-beta; shares compounds with hgDAF-12 ag; HEK293 Gal4-LXR luciferase reporter, 24 h; activation, % at 6.8 µM; 3,300 tested, under 10 active; AID 743051;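 active = mean activation of the triplicate above a set limit carried over from the primary screen, none filed active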
Target sequence (P55055 whole entry, looked up, the tested form may be a part): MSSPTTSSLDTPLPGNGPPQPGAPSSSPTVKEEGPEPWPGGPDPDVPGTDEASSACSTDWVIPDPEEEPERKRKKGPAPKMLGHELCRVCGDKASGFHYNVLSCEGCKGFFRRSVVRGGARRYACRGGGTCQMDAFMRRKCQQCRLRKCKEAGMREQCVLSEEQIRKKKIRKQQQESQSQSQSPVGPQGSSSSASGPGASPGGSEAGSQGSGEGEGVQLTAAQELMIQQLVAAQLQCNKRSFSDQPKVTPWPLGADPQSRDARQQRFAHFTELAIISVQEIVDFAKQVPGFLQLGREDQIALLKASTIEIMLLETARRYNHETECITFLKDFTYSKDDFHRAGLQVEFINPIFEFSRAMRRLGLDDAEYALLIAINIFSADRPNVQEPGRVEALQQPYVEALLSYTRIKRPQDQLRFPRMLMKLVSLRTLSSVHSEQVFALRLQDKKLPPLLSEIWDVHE
* marks the source's active call; other numbers are inactive results; / = no result given.

SMILES	hcDAF12 agonist	SMARCA2 activ	DAX1 inh-1	ssDAF-12 act	hgDAF-12 ag	DAX1 inh-2	hgDAF12 ag	LXR ag 2
CN(C)S(=O)(=O)c1cccc(C(=O)N/N=C\c2cccc(C#N)c2)c1	-2	-3	/	-2	0	-1	/	/
COC(C(=O)N/N=C(\C)c1ccc(O)cc1)c1ccccc1 (configuration not stated)	5	7	0	1	14*	1	1	0
COc1cccc(N2CCN(C(=O)c3ccc4nc(N5CCCCC5)sc4c3)CC2)c1	1	1	5.5*	0	21*	3	8	0
Brc1ccc(-c2nnc(Cc3ccccc3)o2)cc1	1	7	/	-2	7	1	/	/
CN1CCC(=NNC(=O)C(=O)Nc2ccccc2F)CC1	-1	1	3	-2	24*	0	2	0
Cc1ccc(Cl)c(OCC(=O)Nc2ccc3c(c2)OCCO3)c1	1	4	4	-1	14*	2	15*	1
O=C(Nc1ccc(NC(=O)c2ccccc2Cl)c(Cl)c1)c1ccccn1	-1	/	/	-1	6	/	/	/
O=C(OCc1cn(Cc2cccc(Cl)c2)nn1)N1CCOCC1	0	-1	/	0	4	-1	/	/
CC1=NN(C(=O)c2ccccc2Cl)C(O)(c2ccccc2)C1 (configuration not stated)	0	0	2	-2	2	0	/	/
O=C(O)CN1C(=O)/C(=C/C=C/c2ccccc2)SC1=S	0	1	1	-1	1	0	/	/
O=C(c1ccc(C(=O)N2CCCc3ccccc32)s1)N1CCCc2ccccc21	-1	-2	1	-1	-2	0	/	/
O=C(N/N=C/c1cccc(F)c1)c1ccc(Cl)cc1	2	3	3	0	18*	3.7*	12*	0
C=CCn1c(SCc2ccccc2)nc2scc(-c3ccc(C)o3)c2c1=O	0	-2	-1	0	-1	2	/	/
Nc1nc(N)nc(-c2ccc(Cl)c(Cl)c2)n1	0	5	4	-1	21*	1	18*	1
Cc1cc(NS(=O)(=O)c2ccc(NC(=O)CSc3nnc(-c4cccnc4)n3-c3ccccc3)cc2)nc(C)n1	-1	-3	/	-1	-1	0	/	/
Cc1ccc(C(=O)/C=C/c2ccc3c(c2)OCCO3)c(O)c1	1	5	1	-1	14*	1	8	1
COc1cccc(/C(O)=C2/C(=O)C(=O)N(CCCN3CCOCC3)C2c2ccncc2)c1 (configuration not stated)	-2	-2	0	-1	-1	0	/	/
O=C(NC(=S)Nc1ccc2c(c1)OCCO2)c1cccc(Br)c1	5	2	2	0	14*	3	19*	1
O=C(N/N=C/c1cccc(O)c1)c1ccccc1O	3	3	2	0	16*	2	9	0
Cc1ccc2c(c1)NC(=O)C(CC(=O)NCCCN1CCCCC1C)O2 (configuration not stated)	3	2	1	-1	2	-1	/	/
COC(=O)[C@]12C[C@H](CC(=O)NCc3cccs3)C(=O)N(Cc3cccc4ccccc34)C1=C[C@H](C(C)C)O[C@@H]2C1CC1	-1	-3	/	-2	-1	0	/	/
O=C(NCCc1ccccc1)c1ccc(S(=O)(=O)N2CCCCC2)cc1	-2	-2	1	-2	0	0	/	/
Cc1ccc(-c2cc(-c3nnc(SCC(=O)Nc4nccs4)n3N)[nH]n2)cc1	4	2	/	0	13*	2	10*	0
COc1ccc(/C=C/C2=NNC(=O)CC2)cc1	0	1	0	0	14*	1	7	0
COc1ccccc1OCc1cc(-c2ccccc2)no1	5.7*	2	2	-1	14*	3.6*	11*	1
SMILES	hcDAF12 agonist	SMARCA2 activ	DAX1 inh-1	ssDAF-12 act	hgDAF-12 ag	DAX1 inh-2	hgDAF12 ag	LXR ag 2
O=[N+]([O-])c1cccc(-c2ccc(C(=S)N3CCOCC3)o2)c1	5	7	3	0	18*	3	16*	1
CCCN1CCN(CCCNC(=O)Cn2cc3c(n2)CCCC3)CC1	1	1	1	-1	3	1	/	/
COc1cc(C)ccc1OCc1cc(C(=O)N2C[C@H]3CC[C@H]2C3)no1	-1	3	0	-1	1	0	/	/
O=C(Nc1nc2c(Br)cccc2s1)c1ccc2c(c1)OCCO2	3	/	/	0	15*	/	5	1
Cc1ccc(C2Nc3ccccc3C(=O)N2CCCN2CCOCC2)cc1 (configuration not stated)	4	-3	2	0	1	0	/	/
Cc1cc(C(=O)N(C2CCCCC2)C2CCCCC2)no1	-1	-2	0	-2	-2	-1	/	/
Cc1ccc(-c2csc(NC(=O)c3cccc(S(=O)(=O)N4CCN(C)CC4)c3)n2)cc1	1	-2	0	-1	3	0	/	/
Nc1c(C(=O)N2CCOCC2)sc2nc3c(cc12)CCC3	4	2	0	0	16*	2	13*	1
Cn1c(COc2ccccc2)nnc1SCC(=O)Nc1ccccc1-c1ccccc1	-4	2	/	-1	1	-2	/	/
CCc1ccc(NC(=O)N2CCC(c3ccccc3)C2)cc1 (configuration not stated)	2	3	4	0	18*	3.7*	14*	1
O=C1NC(c2ccc(O)cc2)Nc2ccccc21 (configuration not stated)	0	0	2	-1	3	0	/	/
O=C(N[C@H](C(=O)N1CCC[C@H]1C(=O)NCCc1ccccc1Cl)C1CCCCC1)c1ccc(Cl)c(Cl)c1	-1	-4	/	0	-2	1	/	/
CC1CCc2nc(NC(=O)c3ccco3)sc2C1 (configuration not stated)	0	-5	-5	-2	-5	-1	/	/
Cc1ccc(OCC(=O)O/N=C(\N)c2ccccn2)cc1	4	3	3	0	15*	3.8*	14*	0
N/C(=N\N=C\c1ccc(O)c(O)c1)c1nonc1N	2	5	3	0	15*	1	6	0
COc1ccc(NC(=S)NC(=NS(=O)(=O)c2ccc(Cl)cc2)c2ccccc2)cc1	2	-1	2	1	13*	3	10	0
COc1cc(OC)c(OC)cc1C=Cc1ccc2ccccc2n1	3	3	-1	1	8	1	/	/
CC(=O)Oc1ccc(C(=O)[C@H]2[C@H]3C(=O)N(c4ccc5ccccc5c4)C(=O)[C@H]3[C@@H]3C=CC=NN32)cc1	4	-1	4	1	14*	2	6	0
